# Source: PubChem BioAssay AID540321 (Johns Hopkins Ion Channel Center, 2011)
# Calls of active or inactive are those of the source.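 The calls were made as follows: active = Inhibition of the Kir2.1 potassium channel over 30% at some tested dose, plus a fitted dose response curve; inactive = no Kir2.1 inhibition at any dose, or no curve fitted.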
# Molecular target: Inward rectifier potassium channel 2 (Mus musculus) (UniProt P35561)
# Assay: off-target blockade of inward rectifier Kir2.1 – cell-based, FluxOR thallium flux, CRC round 2, selectivity assay for KCNK9 inhibitor project, SAR follow-up (AID 540321)
# Sequence of Inward rectifier potassium channel 2 (Mus musculus) (P35561 whole entry, looked up): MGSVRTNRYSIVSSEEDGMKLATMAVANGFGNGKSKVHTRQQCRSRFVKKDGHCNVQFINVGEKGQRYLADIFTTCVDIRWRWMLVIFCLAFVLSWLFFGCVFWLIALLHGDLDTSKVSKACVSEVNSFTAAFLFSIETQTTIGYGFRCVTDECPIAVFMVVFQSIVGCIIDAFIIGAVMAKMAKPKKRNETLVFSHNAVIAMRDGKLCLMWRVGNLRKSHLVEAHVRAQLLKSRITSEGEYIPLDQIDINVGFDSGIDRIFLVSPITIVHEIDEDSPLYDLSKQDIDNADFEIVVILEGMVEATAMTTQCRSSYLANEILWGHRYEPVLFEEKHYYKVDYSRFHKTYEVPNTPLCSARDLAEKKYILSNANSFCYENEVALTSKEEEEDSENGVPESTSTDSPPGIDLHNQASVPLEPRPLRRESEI
row,SMILES,outcome
1,CCOc1ccccc1NC(=O)c1cccc(C(=O)NC2CCCC2)c1,inactive
2,CN(C)c1ccc(C(=O)Nc2cccc(NC(=O)c3ccccc3)c2)cc1,inactive
3,CC(C)(C)c1ccc(C(=O)Nc2cccc(NC(=O)c3ccccc3)c2)cc1,inactive
4,CC(C1CC2CCC1C2)n1c(-c2ccccc2)n[nH]c1=S (stereo not drawn),inactive
5,CCOc1ccccc1NC(=O)c1cccc(NC(=O)c2cccc(C)c2)c1,inactive
6,COc1ccccc1C(=O)Nc1cccc(NC(=O)c2ccccc2C(C)C)c1,inactive
7,CCOc1ccccc1C(=O)Nc1cccc(NC(=O)c2ccccc2OC)c1,inactive
8,CCOc1ccccc1NC(=O)c1cccc(NC(=O)c2ccccc2C)c1,inactive
9,COc1cccc(C(=O)Nc2cccc(NC(=O)c3cccc(C)c3)c2)c1,inactive
10,Cc1ccccc1C(=O)Nc1cccc(NC(=O)c2ccccc2)c1,inactive
11,CC(c1ccco1)n1c(-c2ccoc2)n[nH]c1=S (stereo not drawn),inactive
12,COc1ccccc1C(=O)Nc1cccc(NC(=O)c2ccccc2C)c1,inactive
13,O=C(Nc1cccc(NC(=O)c2ccncc2)c1)c1ccccc1,inactive
14,Cc1cccc(C(=O)Nc2cccc(NC(=O)c3ccco3)c2)c1,inactive
15,COc1ccccc1NC(=O)c1cccc(NC(=O)c2ccccc2C(F)(F)F)c1,inactive
16,CC(C)n1c(-c2ccco2)n[nH]c1=S,inactive
17,Cc1ccc(C(=O)Nc2cccc(NC(=O)c3ccccc3)c2)cc1,inactive
18,COc1cccc(C(=O)Nc2cccc(NC(=O)c3ccccc3)c2)c1,inactive
19,CCOc1ccccc1NC(=O)c1cccc(NC(=O)c2ccccc2OC(F)(F)F)c1,inactive
20,CCOc1ccccc1NC(=O)c1cccc(NC(=O)c2ccccc2OC)c1,inactive
21,CC(C1CC2CCC1C2)n1c(-c2ccc(Cl)cc2)n[nH]c1=S (stereo not drawn),inactive
22,CCOc1ccccc1NC(=O)c1cccc(NC(=O)CC2CCCCC2)c1,inactive
23,COc1cccc(OC)c1C(=O)Nc1cccc(NC(=O)c2cccc(C)c2)c1,inactive
24,O=C(Nc1cccc(NC(=O)c2cccs2)c1)c1ccccc1,inactive
25,COc1ccc(C(=O)Nc2cccc(NC(=O)c3ccccc3)c2)cc1,inactive
26,CC(C1CC2CCC1C2)n1c(-c2ccoc2)n[nH]c1=S (stereo not drawn),inactive
27,Cc1ccccc1-c1n[nH]c(=S)n1C(C)C1CC2CCC1C2 (stereo not drawn),inactive

row,SMILES,outcome
1,CCOc1ccccc1NC(=O)c1cccc(NC(=O)c2ccccc2Cl)c1,inactive
2,O=C(Nc1cccc(NC(=O)c2ccccc2Cl)c1)c1ccccc1,inactive
3,O=C(Nc1cccc(NC(=O)c2ccc(C(F)(F)F)cc2)c1)c1ccccc1,inactive
4,Cc1cccc(C(=O)Nc2cccc(NC(=O)c3ccccc3OC(F)(F)F)c2)c1,inactive
5,O=C(Nc1cccc(NC(=O)c2ccoc2)c1)c1ccccc1,inactive
6,COc1ccccc1NC(=O)c1cccc(NC(=O)C2CCCCC2)c1,inactive
7,CC(C1CC2CCC1C2)n1c(-c2ccco2)n[nH]c1=S (stereo not drawn),inactive
8,Cc1cccc(C(=O)Nc2cccc(NC(=O)c3ccncc3)c2)c1,inactive
9,Cc1cccc(C(=O)Nc2cccc(NC(=O)c3ccccc3C(F)(F)F)c2)c1,inactive
10,COc1ccccc1NC(=O)c1cccc(NC(=O)c2ccccc2OC)c1,inactive
11,CCOc1ccccc1C(=O)Nc1cccc(NC(=O)C2CCCC2)c1,inactive
12,CCOc1ccccc1C(=O)Nc1cccc(NC(=O)c2cccc(C)c2)c1,inactive
13,CCOc1ccccc1NC(=O)c1cccc(NC(=O)c2cccc(C(F)(F)F)c2)c1,inactive
14,CCOc1ccc(NC(=O)c2cccc(NC(=O)C3CCCC3)c2)cc1,inactive
15,COc1ccccc1C(=O)Nc1cccc(NC(=O)c2ccccc2OC(F)(F)F)c1,inactive
16,CC(c1ccccc1)n1c(-c2ccco2)n[nH]c1=S (stereo not drawn),inactive
17,CCOc1ccccc1NC(=O)c1cccc(NC(=O)c2ccc(OC)cc2)c1,inactive
18,CCOc1ccccc1NC(=O)c1cccc(NC(=O)C2CCCC2)c1,inactive
19,Cc1cccc(C(=O)Nc2cccc(NC(=O)c3cccc(C)c3)c2)c1,inactive
20,CCOc1ccccc1NC(=O)c1cccc(NC(=O)c2cccc(Cl)c2)c1,inactive
21,S=c1[nH]nc(-c2ccco2)n1CC1CCCCC1,inactive
22,O=C(Nc1cccc(NC(=O)C2CCCCC2)c1)c1ccccc1,inactive
23,CCOc1ccccc1NC(=O)c1cccc(NC(=O)C(C)(C)C)c1,inactive
24,CCOc1cccc(NC(=O)c2cccc(NC(=O)C3CCCC3)c2)c1,inactive
25,CCOc1ccccc1NC(=O)c1cccc(NC(=O)CC2CCCC2)c1,inactive
26,COc1ccccc1-c1n[nH]c(=S)n1C(C)C1CC2CCC1C2 (stereo not drawn),inactive
